A selection: hits, their analogues and other compounds. The true share with any hit is near 2.5%.
RAD52 anneal inh = RAD52 DNA annealing inhibitors, primary screen, biochemical, FRET, single point, set 2; DNA repair protein RAD52 homolog (Homo sapiens), P43351; recombinant RAD52 DNA annealing, FRET fluorescence; inhibition, % at 18.7 µM; 360,000 tested, 0.46% active;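 active = every replicate showing at least 50% inhibition; inconclusive = mean inhibition at least 50% but not in every replicate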
AF4-AF9 inh = inhibitors of AF4 peptide binding to AF9, primary screen, biochemical, AlphaScreen, biotin-AF4 peptide, FLAG-AF9, single point; Protein AF-9 (Homo sapiens), P42568; inhibition, % at 10 µM; 350,000 tested, 0.47% active;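 active = every replicate reaching a set inhibition limit, whatever the replicate mean, cut at about 25% in these data; inconclusive = mean inhibition reaches that limit but some replicates miss it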;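 note: 0% = plate neutral control median and 100% = total signal loss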
Ecoli rRNA inh = reduced GFP signal of wild-type E. coli, primary screen, bacterial rRNA inhibitor project, GFP/RFP fluorescence, OD600, single point; E. coli WT GFP vs humanized-ribosome RFP mutants, 24 h; active compounds read low; DMSO median 0, no signal -100; GFP signal change (wild-type ribosome), % (test concentration not listed); 350,000 tested, 1.6% active; AID 720706, 2013;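 active = significant combined selectivity score with lowered wild-type GFP, culture density cut under 30%, mutant RFP and density less affected; inactive = any of these conditions unmet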
Casp6 inh = human caspase-6 inhibitors, primary screen, biochemical, VEID-R110 fluorescence, single point, set 2. 350,000 tested, 0.53% active. inhibition, % at 12.5 µM. purified caspase-6, Z-VEID-R110 cleavage fluorescence. AID 686996, 2013. P55212;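 active = mean inhibition across replicates at least about 35%, with every replicate also reaching that limit, limit read from the data; inconclusive = only one of the two criteria met; inactive = neither criterion met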;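 note: 0% = median of neutral control wells and 100% = no fluorescence left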
NSD2 inh = NSD2 histone methyltransferase inhibitors, primary screen, biochemical, AlphaScreen, single concentration, set 2. Histone-lysine N-methyltransferase NSD2 (Homo sapiens), O96028. NSD2 peptide methylation, 120 min. inhibition, % at 12.5 µM. 310,000 tested, 0.54% active; in the data active = inhibition above about 50%
Starred values were filed as active, the others as inactive; ? = inconclusive; . = not tested or not shown.

SMILES	RAD52 anneal inh	AF4-AF9 inh	Ecoli rRNA inh	Casp6 inh	NSD2 inh
Cc1ccsc1-c1n[nH]c(=S)n1C1CCCCC1	-3	5	-41*	2	-1
CCOC(=O)Nc1ccc(Oc2ccccc2)cc1	.	.	.	.	-4
COc1ccc(-c2csc(NC(=S)NC(=O)/C=C/c3ccco3)n2)cc1Br	-22	-3	-41*	1	1
O=C(Cn1cnc([N+](=O)[O-])n1)c1ccc(O)c(O)c1	-6	-3	4	43*	14
COC(=O)N(C)C[C@H]1OCc2ccccc2-c2ccccc2C(=O)N([C@H](C)CO)C[C@@H]1C	.	.	3	.	.
C[C@H]1CCCCO[C@H](CN(C)C)[C@@H](C)CN([C@@H](C)CO)C(=O)c2cc(NC(=O)c3ccncc3)ccc2O1	-28	1	1	-1	.
Cn1cc(/C=C2\SC(=O)N(c3ccc(O)cc3)C2=O)c2ccccc21	-94	-30	-35*	8	.
O=C(N/N=C/c1ccc(O)cc1)c1cc(-c2ccc3c(c2)OCO3)n[nH]1	19	1	-16	0	-1
Cc1ccc2cc(C)c3nnc(SCC(=O)c4cccs4)n3c2c1C	-13	8	-39*	-1	.
C[C@@H]1CN([C@H](C)CO)C(=O)c2cc(C#CCC3CCCC3)cnc2O[C@@H]1CN(C)C(=O)CN(C)C	32	5	-1	-26	.
COC(=O)CCCC1=CC2=CC(=O)C(C)(OC(=O)c3cccs3)C(=O)C2=CN1Cc1ccco1 (centres undefined)	-11	0	9	47*	.
COc1ccc(S(=O)(=O)N[C@H]2C=C[C@@H](CC(=O)NCCc3ccccc3)O[C@H]2CO)cc1	1	-3	-1	-1	.
O=C(CC1C(=O)N(c2ccccc2)C(=S)N1c1ccccc1)c1ccccc1 (centres undefined)	-18	1	-8	1	1
N#C/C(=C\c1ccc(O)cc1)c1nc2ccccc2o1	-492	1	-35*	2	.
Cc1ccc(NC(=S)Nc2cccc3cnccc23)cc1C	-19	3	-41	3	21
O=C(CSc1ncc(-c2ccccc2)[nH]1)Nc1ccccc1	-34	4	-32*	2	.
Fc1ccc2cnc(CCO[C@H]3CCCCO3)cc2c1	-7	49*	-1	-1	.
O=C(Nc1nnc(C2=COCCO2)o1)c1ccc(Cl)cc1	-2	?	-55	18	-5
O=[N+]([O-])/C=C\c1ccc(N2CCOCC2)cc1	-20	.	-19*	-1	.
C[C@H]1CN([C@@H](C)CO)C(=O)c2cc(N(C)C)ccc2O[C@H]1CN(C)Cc1ccc(Oc2ccccc2)cc1	1	45*	-5	-3	.
C[C@H](CO)N1C[C@H](C)[C@H](CN(C)Cc2ccc(-c3ccccc3)cc2)Oc2ccc(NC(=O)CCCN(C)C)cc2CC1=O	53*	3	-60	4	.
CCOc1cc(NCCN2CCOCC2)c([N+](=O)[O-])cc1OCC	-2	0	-3	1	14
COc1ccc(N2CCN(C(=O)CN3CCN(c4nc(-c5ccc(F)cc5)cs4)CC3)CC2)cc1	-7	27*	.	3	2
CCOCC(=O)Nc1nc2ccc(OC)cc2s1	.	.	.	.	49
C/C(=C\c1ccco1)C1C(C#N)=C(N)Oc2n[nH]c(-c3ccc(C)cc3)c21 (centres undefined)	-29	-13	-28*	2	.
SMILES	RAD52 anneal inh	AF4-AF9 inh	Ecoli rRNA inh	Casp6 inh	NSD2 inh
CC(C)C#Cc1cnc2c(c1)C(=O)N([C@@H](C)CO)C[C@@H](C)[C@@H](CN(C)C(=O)Cc1ccncc1)O2	6	2	1	-3	.
Cc1ccc(C(=O)c2ccccc2C(=O)OCC(=O)N2CCCC2)cc1	-6	-2	4	-3	-2
FC(F)Sc1ccc(-n2cc(-c3ccc(Cl)cc3)[n+]3c2CCC3)cc1	.	.	.	.	-1
COc1cccc(NC(=O)Nc2ccc3c(c2)OC[C@@H](C)NC[C@H](C)[C@@H](OC)CN(C)C3=O)c1	76*	14	0	-12	.
CCCN(C)C[C@@H]1OCCCC[C@H](C)Oc2ccc(NC(=O)Cc3ccccc3)cc2C(=O)N([C@@H](C)CO)C[C@@H]1C	17	7	2	-6	.
NC(=O)c1ccc(NC(=O)COC(=O)/C=C/c2ccc(Br)o2)cc1	-32	-3	.	80*	0
COc1ccc2c3c(n(C)c2c1)[C@H](CO)N(C(=O)CN1CCOCC1)CC31CN(Cc2ccncc2)C1	15	1	2	-5	.
COCCCNC(=S)Nc1ccc2nc(N3CCOCC3)cc(C)c2c1	-7	4	-18	0	-1
NCC[C@H]1CC[C@H](NC(=O)CCN2CCCCC2)[C@@H](CO)O1	-11	28*	0	-1	.
O=C(COC(=O)c1ccccc1Br)NCCC1=CCCCC1	-23	-4	-51*	4	-6
O=C(CC1CC1)N1CC(=O)N2[C@H](C1)[C@H](c1ccc(-c3ccccc3)cc1)[C@@H]2CO	8	-7	-2	2	.
COc1ccc2c3c(n(C)c2c1)[C@@H](CO)NCC31CCN(Cc2ccccc2F)CC1	.	20	2	.	.
O=C(c1cccc2ccccc12)N1CCN(Cc2ccccc2F)CC1	-8	1	-4	-1	0
COc1ccc(N2CCN(C(=O)c3oc4ccccc4c3C)CC2)cc1	-8	6	-38*	2	14
Cc1noc(C)c1NC(=O)Nc1cccc2c1O[C@@H](CN(C)S(=O)(=O)c1ccc(Cl)cc1)[C@@H](C)CN([C@H](C)CO)C2=O	-2	-1	0	2	.
COc1ccc(NC(=O)N(C)C[C@H]2OCCCC[C@@H](C)Oc3ccc(N(C)C)cc3C(=O)N([C@@H](C)CO)C[C@@H]2C)cc1	-7	6	-1	52*	.
CC(=O)N1CCN(C(C)=O)c2ccccc21	4	36*	8	1	-1
COc1ccc(S(=O)(=O)N(C)C[C@H]2Oc3c(NS(=O)(=O)c4cccs4)cccc3C(=O)N([C@@H](C)CO)C[C@@H]2C)cc1	-3	-1	-5	2	.
COc1ccc(-c2noc(=O)n2Cc2ccc(F)cc2Cl)cc1	-16	-2	-10	-3	-3
Cc1cccc(C)c1NC(=O)c1cc(S(=O)(=O)N2CCC3(CC2)OCCO3)ccc1F	-5	1	4	65*	-1
Cc1cccc(C(=O)NC(C(=O)Nc2nc(-c3ccccn3)cs2)C(C)C)c1 (centres undefined)	-66	-1	-35*	-4	-5
O=C(Nc1ccccc1)OC1CCCCc2cccnc21 (centres undefined)	-10	-3	-20	1	-1
